Measured values from article PMC13541613, “GHT-SELEX demonstrates unexpectedly high intrinsic sequence specificity and complex DNA binding of many human transcription factors”.

How the values were obtained:
Assay in all cases: HT-SELEX; 20 mM HEPES pH 7, 140 mM KCl, 5 mM NaCl, 1 mM K2HPO4, 2 mM MgSO4, 100 uM EGTA, ZnSO4, 0.1% Tween20; room temperature, 1 h; high values mean tight binding
Conditions in all cases: protein: ivt; tags: eGFP (N-terminal); dsDNA, one strand shown
ZNF721 full-length = ZNF721 full-length (Homo sapiens, UniProt Q8TF20-2 1-923)
ZNF721 full-length, sequence (Q8TF20 other isoform, or with tags, fused parts or gaps): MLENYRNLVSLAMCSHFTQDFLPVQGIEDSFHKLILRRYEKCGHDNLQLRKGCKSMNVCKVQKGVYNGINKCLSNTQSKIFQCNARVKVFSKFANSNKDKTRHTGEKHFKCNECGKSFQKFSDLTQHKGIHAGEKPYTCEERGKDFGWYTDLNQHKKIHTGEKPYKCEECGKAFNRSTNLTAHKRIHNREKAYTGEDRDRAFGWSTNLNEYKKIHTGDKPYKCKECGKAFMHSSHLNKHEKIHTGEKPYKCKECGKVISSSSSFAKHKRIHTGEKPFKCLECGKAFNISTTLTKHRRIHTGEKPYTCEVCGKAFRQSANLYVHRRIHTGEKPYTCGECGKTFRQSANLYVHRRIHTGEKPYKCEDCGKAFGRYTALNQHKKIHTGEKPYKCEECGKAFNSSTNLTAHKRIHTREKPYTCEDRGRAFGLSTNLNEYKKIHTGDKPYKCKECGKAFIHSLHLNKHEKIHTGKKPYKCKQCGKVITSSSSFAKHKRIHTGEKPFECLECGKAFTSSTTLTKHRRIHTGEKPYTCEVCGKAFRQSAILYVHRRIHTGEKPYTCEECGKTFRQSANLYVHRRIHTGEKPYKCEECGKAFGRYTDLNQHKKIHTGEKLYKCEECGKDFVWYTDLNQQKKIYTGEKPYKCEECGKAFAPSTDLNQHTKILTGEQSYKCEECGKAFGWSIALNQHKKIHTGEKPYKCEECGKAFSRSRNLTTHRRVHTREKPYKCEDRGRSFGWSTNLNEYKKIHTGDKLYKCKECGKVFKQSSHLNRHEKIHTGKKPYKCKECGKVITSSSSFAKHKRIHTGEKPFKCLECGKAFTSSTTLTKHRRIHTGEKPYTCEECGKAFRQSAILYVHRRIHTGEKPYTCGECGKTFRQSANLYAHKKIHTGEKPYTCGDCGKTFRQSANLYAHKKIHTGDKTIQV
How it was run: (§1)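 A tagged transcription factor, either full-length or its DNA-binding-domain fragment, was made in HEK293 lysate or cell-free extract, immobilised on beads and incubated with a randomized 40-base DNA library for 1 h at room temperature in HEPES/KCl low-stringency buffer containing Tween20. Washed beads were heat-eluted, and the bound DNA was PCR-amplified over successive cycles and Illumina-sequenced at ~3 million 60 bp reads per sample. The binding signal is the relative k-mer count in selected reads, where a higher value means tighter binding.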

ZNF721 DBD1 = ZNF721 DBD1 (Homo sapiens, UniProt Q8TF20-2 29-461)
ZNF721 DBD1, sequence (Q8TF20 17-449): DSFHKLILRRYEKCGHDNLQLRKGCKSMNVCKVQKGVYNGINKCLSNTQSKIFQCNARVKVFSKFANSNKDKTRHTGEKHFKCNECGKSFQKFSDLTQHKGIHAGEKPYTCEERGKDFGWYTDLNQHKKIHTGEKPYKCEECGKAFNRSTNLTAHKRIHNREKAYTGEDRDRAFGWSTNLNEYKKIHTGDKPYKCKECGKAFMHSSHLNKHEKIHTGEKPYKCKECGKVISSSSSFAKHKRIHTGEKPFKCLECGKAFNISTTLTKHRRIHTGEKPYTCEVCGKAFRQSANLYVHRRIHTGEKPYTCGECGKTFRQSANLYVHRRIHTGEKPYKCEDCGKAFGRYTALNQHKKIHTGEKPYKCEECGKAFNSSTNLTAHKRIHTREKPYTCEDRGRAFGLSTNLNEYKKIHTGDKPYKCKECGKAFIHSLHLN
How it was run: as §1

ZNF721 DBD2 = ZNF721 DBD2 (Homo sapiens, UniProt Q8TF20-2 395-923)
ZNF721 DBD2, sequence (Q8TF20 383-911): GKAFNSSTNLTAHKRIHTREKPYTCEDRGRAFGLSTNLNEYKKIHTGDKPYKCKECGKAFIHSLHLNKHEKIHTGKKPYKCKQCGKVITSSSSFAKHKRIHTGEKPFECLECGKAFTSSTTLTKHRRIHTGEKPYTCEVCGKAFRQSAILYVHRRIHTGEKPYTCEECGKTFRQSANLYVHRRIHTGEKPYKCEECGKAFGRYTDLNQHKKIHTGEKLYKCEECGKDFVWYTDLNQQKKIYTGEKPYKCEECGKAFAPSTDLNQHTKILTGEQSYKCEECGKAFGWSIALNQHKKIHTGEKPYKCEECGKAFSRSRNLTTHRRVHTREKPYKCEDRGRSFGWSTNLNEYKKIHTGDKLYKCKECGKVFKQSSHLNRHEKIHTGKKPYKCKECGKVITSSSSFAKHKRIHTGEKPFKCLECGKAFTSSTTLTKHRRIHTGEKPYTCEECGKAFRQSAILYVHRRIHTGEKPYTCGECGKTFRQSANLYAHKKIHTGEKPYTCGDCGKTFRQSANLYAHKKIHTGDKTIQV
How it was run: as §1

Row | Sequence | binding signal (ZNF721 full-length) [relative 10-mer count] | binding signal (ZNF721 DBD1) [relative 10-mer count] | binding signal (ZNF721 DBD2) [relative 10-mer count]
1 | CAGCATACCC | 0.596 | 0.00271 | 0.909
2 | CCCCAACCCA | 0.13 | 0.00482 | 0.00384
3 | CCTCCCCACC | 0.255 | 0.0111 | 0.00791
4 | CGCCCGCCCC | 0.126 | 0.00408 | 0.00144
5 | ACCCCTCCCC | 0.189 | 0.00688 | 0.00216
6 | GCAAAAAAAA | 0.118 | 0.0105 | 0.056
7 | CGACCCCCCC | 0.113 | 0.00427 | 0.0018
8 | CCACGACCCC | 0.118 | 0.00344 | 0.003
9 | CCTCCCCCTC | 0.15 | 0.00807 | 0.00467
10 | CCCCACCTCC | 0.24 | 0.0128 | 0.00575
11 | CCCTCCACCC | 0.321 | 0.0139 | 0.00731
12 | AGAAAAAACA | 0.12 | 0.00211 | 0.0902
13 | AAAGCATACC | 0.143 | 0.0247 | 0.0344
14 | AAAAAAGCGT | 0.276 | 0.0607 | 0.0512
15 | CACACCCACC | 0.135 | 0.00651 | 0.00695
16 | CCCCCCCACG | 0.116 | 0.00399 | 0.00443
17 | CCAACCCCCC | 0.169 | 0.0056 | 0.00144
18 | GCTTTTTTCC | 0.267 | 0.0895 | 0.0308
19 | AGGGGTGGTG | 0.139 | 0.00532 | 0.00407
20 | AAAAAAGAAG | 0.101 | 0.0198 | 0.0207
21 | CGCCACCCAC | 0.123 | 0.0056 | 0.00372
22 | CCACCCCCCA | 0.272 | 0.0103 | 0.00443
23 | CCACCGCCAC | 0.12 | 0.00394 | 0.00599
24 | CACACCCCCC | 0.146 | 0.00514 | 0.0018
25 | AGCATACCCA | 0.391 | 0.0246 | 0.366
26 | ACCCCATCCC | 0.102 | 0.00367 | 0.0024
27 | AGCATGACCA | 0.152 | 0.00431 | 0.236
